In the library only some 5.2% were active in any assay of this set; here they are far more common.
Tau FP inhib: blocks human tau fibril formation measured by polarization; P10636; K18 P301L tau heparin fibrillization, Alexa594 FP, 6 h; Potency, µM (titrated, usually from 57.7 µM), without a hit: at the highest dose activity, negative = inhibition, most hits filed as inhibitors; hit rate 0.39% among 280,000; AID 1468; further: potency means the concentration at half of the fitted maximal effect; nearly all actives have a fitted effect of over 55% in size
Target sequence (P10636 561-689 P618L limits assumed): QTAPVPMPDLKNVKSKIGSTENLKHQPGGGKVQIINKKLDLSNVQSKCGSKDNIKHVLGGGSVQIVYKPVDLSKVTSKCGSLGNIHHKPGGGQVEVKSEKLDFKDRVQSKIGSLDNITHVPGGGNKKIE
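Human K18 P301L fragment (15 uM unlabeled plus 0.24 uM Alexa 594-labeled) in 100 mM sodium acetate pH 7 with compound, aggregation induced by 20 uM heparin for 6 hr at 37 C. ThT (30 uM) added for 1 hr, then Alexa 594 FP read.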
Sfp PPTase inh: blocks B. subtilis Sfp PPTase activity; Potency, µM, for the others: largest response in the series, negative = inhibition, most hits filed as inhibitors; hit rate 3.5% among 310,000; Q9F4F7; Biochemical Sfp PPTase activity, qHTS;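 further: the enzyme is Sfp with the accession as filed and its product quenches rhodamine fluorescence; potency means the concentration at half of the fitted maximal effect; 0% = enzyme reaction without inhibitor and -100% = no enzyme wells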
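Reaction rates are the 30-min fluorescence difference (ex 525, em 598 nm) in wells containing 15 nM Sfp, 5 uM rhodamine-CoA and 12.5 uM BHQ-2-YbbR at pH 7.6 with 10 mM MgCl2.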
Tau fibril ThT: blocks human tau fibril formation measured by thioflavin T | AID 1460 | Potency, µM (doses to about 57.4 µM), inactives show at the top dose activity, negative = inhibition, usual class: inhibitors | P10636 | hit rate 2.1% among 270,000 | recombinant tau K18 P301L, heparin-induced fibrillization, ThT fluorescence; further: potency means the concentration at half of the fitted maximal effect; nearly all actives have a fitted effect of over 55% in size
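ThT emission at 510 nm, taken 1 hr after adding 30 uM dye, quantifies aggregates formed when 20 uM heparin acts on human tau K18 P301L for 6 hr at 37 C.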
Coupling enz: coupling enzyme interference in Giardia aldolase counter-screen | hit rate 0.67% among 290,000 | AID 2472 | coupling enzyme system counterscreen, AmpLite Red fluorescence | activity change, negative = inhibition, % at 58.2 µM, hits read low; in the data active means activity change below about -30%
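Activity here indicates interference with the coupling reaction, not aldolase inhibition. Compounds at 57.5 uM final met coupling enzymes for 10 min at RT; substrate and AmpLite Red detection followed, with a 525/598 nm fluorescence read after 20 min.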
Tau fluor counter: counter-screen for tau fibril formation inhibitors. tau K18 P301L (four-repeat tau fragment) Alexa594 fluorescence, heparin fibrillization. Potency, µM (series often up to 57.7 µM), inactives show at the top dose activity change, negative = decrease. hit rate 0.93% among 280,000; further: potency means the concentration at half of the fitted maximal effect; nearly all actives have a fitted effect of over 55% in size
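Human K18 P301L tau (15 uM unlabeled plus 0.24 uM Alexa 594-labeled, final) in 100 mM sodium acetate pH 7 was mixed with compound and 20 uM heparin and incubated 6 hr at 37 C.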
Starred values were filed as active, the others as inactive; u = inconclusive; x = not tested or not shown; ! = not confirmed by another sample; [ ] = remark or other dose. Unless noted, the call rests on the fitted dose curve; in most records, active means well fitted curve in the direction sought with a large enough effect; inconclusive means small, poorly fitted or top-dose-only effect, or another doubt; inactive means no such curve, though single readings can be large; an effect the other way counts as inactive or inconclusive. Unless noted, on the % scale 0 is the no-effect control and ±100 the full control effect.

SMILES	Tau FP inhib	Sfp PPTase inh	Tau fibril ThT	Coupling enz	Tau fluor counter
Cc1ccc(SCc2[nH]nc3c2C(c2ccc(C)o2)C(C#N)=C(N)O3)cc1 (stereo not drawn)	u	u	14µM*	-10	u
COc1ccccc1C(=O)Nc1ccc2nc(SCC(=O)N3CCCC3)sc2c1	5%	x	-16%	x	-7%
COc1ccccc1C(=O)Nc1cccc(C(=O)OCc2cc(=O)n3cc(C)sc3n2)c1	u	x	u	x	-8%
CC(C)Cc1nc(N2CCN(C(=O)c3ccco3)CC2)c(C#N)c2c1CCC2	0%	45µM*	u	0	-4%
O=C(NC(=S)N1CCN(C(c2ccccc2)c2ccccc2)CC1)c1ccc(S(=O)(=O)N2CCOCC2)cc1	4%	20%	-2%	0	-12%
Cc1cc(O)c(C=O)c2c1C(=O)Oc1c(CO)c(O)c3c(c1O2)C(O)OC3=O (stereo not drawn)	16µM*	14µM*	u	6	u
Cc1[nH]c2ccccc2c1SCCNC(=O)c1ccc(F)cc1	19%	x	-10%	x	u
CSc1nn(CCc2ccncc2)c(=S)s1	-1%	50µM*	-2%	-6	0%
Cc1ccc(NC(=O)c2nnn(CC(=O)Nc3ccc(C)c(Cl)c3)c2N)c(C)c1	u	x	-19%	x	-23%
O=C1CCCc2cc(S(=O)(=O)NCC3CCC(C(=O)Nc4ccc(Cl)cc4)CC3)ccc2N1 (stereo not drawn)	-16%	x	-7%	x	-18%
COc1ccc(OC)c(NC(=O)Cn2cc(S(=O)(=O)c3ccccc3)c(=O)c3cc(C)ccc32)c1	-3%	x	-8%	x	u
COc1ccccc1N1CCN(/N=C\c2ccc(C)o2)CC1	6%	79µM*	-10%	-7	-8%
O=C(NCc1ccco1)c1ccc(Oc2ccccc2)cc1	2%	79µM*	-9%	-3	-18%
Cn1c(CN2CCCCC2)c(C#N)c2ccccc21	-5%	10%	-2%	-1	-4%
CCOC(=O)c1sc(NC(=O)c2cc(-c3ccc(F)cc3)on2)c(C(=O)OCC)c1C	-4%	x	-3%	x	-6%
CC(=O)NS(=O)(=O)c1ccc(NC(=O)/C=C/c2ccc(C)o2)cc1	u	5µM*	u	-6	-5%
COc1ccc(C2=Nn3c(nnc3-c3ccc(OC)cc3OC)SC2)cc1	x	-16%	x	0	x
Cc1noc(C)c1-c1ccc2ncnc(N(C)Cc3ccco3)c2c1	-10%	-20%	-21%	4	-22%
CO[C@H]1COC(=O)[C@H](C)COC(=O)[C@@H](Cc2ccccc2)NC(=O)C/C=C\[C@H]1C	-4%[11.6 µM]	-12%	0%[11.5 µM]	2	-4%[11.6 µM]
Cc1ccc(S(=O)(=O)c2nc(N3CCOCC3)sc2Cl)cc1	-5%	50µM*	-11%	-9	-10%
CN1CCN(CC(=O)Nc2ccc(S(=O)(=O)N(C)C)cc2)CC1	x	56µM*	x	0	x
O=[N+]([O-])c1ccc(O)c(C=Nc2cccc3ccccc23)c1	x	7%	x	-10	x
CN(C)c1ccc(N=Nc2ccc(S(=O)(=O)O)cc2)c2ccccc12	2%	7%	5µM*	5	u
CC1(OC(=O)CCc2ccccc2)C(=O)C=C2C=C3CCCN3C=C2C1=O (stereo not drawn)	u	u	3.5µM*	-19	-24%[11.6 µM]
CCCCC(=O)Nc1sc2c(c1C(=O)OCC)CCC(C=O)=C2Cl	-9%	u	25µM*	0	-22%
SMILES	Tau FP inhib	Sfp PPTase inh	Tau fibril ThT	Coupling enz	Tau fluor counter
CCOC(=O)CSc1nc2cc(OC)ccc2cc1C#N	10%	12%	5µM*	1	u
Cc1ccc(C)n1-c1ccc(N(C)C)cc1	u	40µM*	13µM*	-30*	u
Cc1cc(C)c(S(=O)(=O)NCC(c2ccc(N(C)C)cc2)N2CCc3ccccc32)c(C)c1 (stereo not drawn)	7%	x	u	x	u
COc1ccc(S(=O)(=O)/N=C2/NC(=O)/C(=C\c3cc(OC)c(OC)cc3[N+](=O)[O-])S2)cc1	-3%	20%	22µM*	8	u
Cc1ccccc1NC(=O)/C=C/c1ccc([N+](=O)[O-])s1	u	5%	13µM*	-1	u
COc1ccccc1NC(=O)CSC(N)=O	u	45µM*	32µM*	2	-20%
COc1ccc(/C=C2\CN(Cc3ccccc3)C/C(=C\c3ccc(OC)c(O)c3)C2=O)cc1O	x	-18%	x	-6	x
